Source: PubChem BioAssay (several laboratories)
A selection: hits, their analogues and other compounds. The true share with any hit is near 2.3%.
Bcl-xL primary = inhibitors of human Bcl-xL; Q07817; GST-Bcl-xL / FITC-Bim BH3 peptide fluorescence polarization; inhibition, % at 10.9 µM; 0.7% of 320,000 active; AID 2129;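 active = inhibition above the mean of all tested compounds plus 3 SD, cutoff set per campaign, cut at about 30% in these data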;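 note: 0% = DMSO wells and 100% = unlabeled Bim-BH3 peptide competitor; inhibitors lower millipolarization by displacing the labeled peptide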
Target sequence (Q07817 whole entry, looked up): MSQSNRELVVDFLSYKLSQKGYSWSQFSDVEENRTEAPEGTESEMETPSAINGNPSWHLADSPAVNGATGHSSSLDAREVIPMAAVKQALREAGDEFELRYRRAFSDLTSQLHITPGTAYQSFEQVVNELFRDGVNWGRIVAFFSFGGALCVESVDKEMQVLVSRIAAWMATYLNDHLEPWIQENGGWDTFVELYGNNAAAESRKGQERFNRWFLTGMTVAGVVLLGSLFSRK
MCL1 BIM primary = MCL1-BIM-BH3 interaction inhibition (human); AID 2057; GST-MCL1 / FITC-Bim-BH3 fluorescence polarization; Q07820; inhibition, % at 10.9 µM; 0.68% of 320,000 active;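 active = inhibition above the mean inhibition of all tested compounds plus 3 SD, set per campaign, cut at about 40% in these data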;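 note: 0% = DMSO wells and 100% = unlabeled Bim-BH3 peptide control; higher means more loss of mP so more displacement of Bim peptide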
Mcl1 Bid PPI = Mcl-1/Bid interaction inhibition | Q07820 | TR-FRET Mcl-1/Bid-Dy647 peptide binding, 1536-well | inhibition, % at 21.7 µM | 0.97% of 220,000 active;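 active = compounds that cut the binding signal by more than half at the single screening dose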;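 note: His-tagged Mcl-1 with europium anti-His antibody binding Bid BH3 peptide; 0% = Mcl-1 plus peptide wells and 100% = peptide-only wells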
Mcl1 Noxa PPI = disrupts binding of human Mcl-1 to Noxa peptide; AID 1022; Q07820; 1.5% of 220,000 active; inhibition, % at 21.7 µM; TR-FRET Mcl-1/Noxa peptide binding, 2 h;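 active = compounds that cut the protein-peptide binding signal by more than 50% relative to plate controls in a single-dose test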;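 note: His-tagged Mcl-1 with rhodamine Noxa BH3 peptide and terbium anti-His antibody; 0% = Mcl-1 plus Noxa peptide wells and 100% = peptide-only wells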
GLD-1 RNA inh = GLD-1-TGE RNA interaction inhibition (C. elegans); Q17339; purified GLD-1 + fluorescein TGE RNA, fluorescence polarization; inhibition, % at 5.96 µM; 0.44% of 320,000 active;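 active = percent inhibition above a per-plate cutoff, the plate mean of test compounds plus 3 SD, cut at about 30% in these data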;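 note: 0% = DMSO wells with GLD-1 and probe and 100% = wells lacking GLD-1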
Target sequence (Q17339 whole entry, looked up): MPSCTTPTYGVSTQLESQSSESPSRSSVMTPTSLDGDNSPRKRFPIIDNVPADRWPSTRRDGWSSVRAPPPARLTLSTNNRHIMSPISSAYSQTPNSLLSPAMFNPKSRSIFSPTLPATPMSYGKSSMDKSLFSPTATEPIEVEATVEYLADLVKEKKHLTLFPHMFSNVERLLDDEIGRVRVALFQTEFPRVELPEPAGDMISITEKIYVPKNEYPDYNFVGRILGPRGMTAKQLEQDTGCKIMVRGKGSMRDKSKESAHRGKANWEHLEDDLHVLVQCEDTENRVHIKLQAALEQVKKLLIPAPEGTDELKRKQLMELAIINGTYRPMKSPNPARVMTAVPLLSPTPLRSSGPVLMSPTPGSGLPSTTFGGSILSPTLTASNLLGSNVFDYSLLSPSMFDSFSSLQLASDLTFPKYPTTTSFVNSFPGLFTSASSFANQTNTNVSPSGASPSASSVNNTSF
Bim-Mcl-1 = inhibitors of Bim-Mcl-1 interaction, human. Q07820. Bead-based flow cytometry, Bim peptide-Mcl-1 binding. inhibition, % at 10 µM. 0.1% of 190,000 active. AID 1009; in the data active = inhibition above about 40%;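 note: 0% = no compound tracer wells and 100% = peptide blocker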
Numbers without * were called inactive.

Results for O=C(/C=C/c1ccncc1)c1ccc(NC(=O)c2ccccc2F)cc1 ?
Bcl-xL primary: -16; MCL1 BIM primary: -24; Mcl1 Bid PPI: 52*; Mcl1 Noxa PPI: -15; GLD-1 RNA inh: 7; Bim-Mcl-1: 8

What do the screens show for `Cc1ccc(OCC(=O)N2CCC(N3CC(C)CC(C)C3)CC2)cc1` (stereo not drawn)?
Bcl-xL primary: 5; MCL1 BIM primary: 1; GLD-1 RNA inh: 9

How did CC(NC(=O)C1CCCN(C(=O)c2ccc(Cl)cc2)C1)c1cccc(C(F)(F)F)c1 (stereo not drawn) do in these assays?
Bcl-xL primary: 1; MCL1 BIM primary: 3; GLD-1 RNA inh: 3

Results for Cc1occc1C(=O)N/N=C/c1ccc(N(C)C)cc1 ?
Bcl-xL primary: 1; MCL1 BIM primary: 10; Mcl1 Bid PPI: 74*; Mcl1 Noxa PPI: 37; GLD-1 RNA inh: 0

What do the screens show for `Cc1ccc(-c2cc(C(=O)N(C)CC(=O)Nc3ccccc3Br)c3ccccc3n2)o1`?
Bcl-xL primary: 10; MCL1 BIM primary: 9; GLD-1 RNA inh: 3

What do the screens show for `Cc1ccccc1NS(=O)(=O)c1ccc(C(=O)NN2CCCCC2)cc1`?
Bcl-xL primary: 3; MCL1 BIM primary: -2; GLD-1 RNA inh: 3

What do the screens show for `Cc1ccc(/C=N/NC(=O)c2cc3c(ccc4ccccc43)o2)cc1[N+](=O)[O-]`?
Bcl-xL primary: 2; MCL1 BIM primary: -4; Mcl1 Bid PPI: 76*; Mcl1 Noxa PPI: 26; GLD-1 RNA inh: -1; Bim-Mcl-1: 0

Results for O=C(O)CCNS(=O)(=O)c1cccc2nsnc12 ?
Bcl-xL primary: 9; MCL1 BIM primary: -2; GLD-1 RNA inh: 2

How did C/C=C/c1ccc(OCC(=O)O)c(OC)c1 do in these assays?
Bcl-xL primary: -2; MCL1 BIM primary: 0; Mcl1 Bid PPI: -25; Mcl1 Noxa PPI: -2; GLD-1 RNA inh: 3

How did COc1ccccc1NC(=O)c1cc2c(cc1Cl)N1CCCCCC1=NS2(=O)=O do in these assays?
GLD-1 RNA inh: 0

Results for O=C(CSc1nc(-c2ccccc2)nc2c1Cc1ccccc1O2)Nc1ccc(C(=O)O)cc1 ?
Mcl1 Bid PPI: 88*; Mcl1 Noxa PPI: 27; Bim-Mcl-1: -1

Results for Cc1cc2ccccn2c1C(=O)c1ccc(N/N=C/c2ccc(C(=O)O)cc2)c([N+](=O)[O-])c1 ?
Mcl1 Bid PPI: 73*; Mcl1 Noxa PPI: 93*

What do the screens show for `C/C(=N/NC(=O)C1CCCC1)c1ccc(NC(=O)C(F)(F)F)cc1`?
Bcl-xL primary: -3; MCL1 BIM primary: -5; GLD-1 RNA inh: -1

Results for CN1CCc2c(C#N)c(N3CCCCC3)nc(NCc3ccccc3)c2C1 ?
Bcl-xL primary: 15; MCL1 BIM primary: 20; Mcl1 Bid PPI: -76; Mcl1 Noxa PPI: 22; GLD-1 RNA inh: 18; Bim-Mcl-1: 4

How did CCOc1ccccc1Nc1nc(-c2sc(NC(=O)c3ccc([N+](=O)[O-])cc3)nc2C)cs1 do in these assays?
Bcl-xL primary: 3; MCL1 BIM primary: 5; Mcl1 Bid PPI: 96*; Mcl1 Noxa PPI: 86*; GLD-1 RNA inh: -5; Bim-Mcl-1: -1

How did Cc1ccc(OCCCCn2cnc3ccccc32)c(C)c1 do in these assays?
Bcl-xL primary: 7; MCL1 BIM primary: 0; Mcl1 Bid PPI: 54*; Mcl1 Noxa PPI: 28; GLD-1 RNA inh: 5; Bim-Mcl-1: 1

Results for O=C(Nc1ccccc1)C1CC2CCC1C2 (stereo not drawn) ?
Bcl-xL primary: 2; MCL1 BIM primary: 5; GLD-1 RNA inh: -1

Results for CCCN(CC(=O)Nc1ccc(F)c(F)c1F)C(=O)c1cc([N+](=O)[O-])ccc1N1CCOCC1 ?
Bcl-xL primary: 1; MCL1 BIM primary: -4; GLD-1 RNA inh: 6

What do the screens show for `O=C(N/N=C/c1cc(Br)ccc1O)c1ccncc1`?
Bcl-xL primary: 2; MCL1 BIM primary: 1; Mcl1 Bid PPI: -104; Mcl1 Noxa PPI: -69; GLD-1 RNA inh: -2

What do the screens show for `CN1C2C=C3C(C#N)=C(N)C(C#N)(C#N)[C@@H](c4cccc(F)c4)[C@@H]3C1CC2` (stereo partly drawn)?
Bcl-xL primary: 31*; MCL1 BIM primary: 27; Mcl1 Bid PPI: -14; Mcl1 Noxa PPI: 12; GLD-1 RNA inh: 23; Bim-Mcl-1: 0

How did O=C1c2ccccc2OC2(C=Cc3ccccc3O2)N1Cc1ccccc1 (stereo not drawn) do in these assays?
Bcl-xL primary: -1; MCL1 BIM primary: -5; Mcl1 Bid PPI: -11; Mcl1 Noxa PPI: 17; GLD-1 RNA inh: 6; Bim-Mcl-1: -1

Results for N#CC1=C2SCC(O)(c3ccccc3)N2C(=O)CC1c1cccs1 (stereo not drawn) ?
Bcl-xL primary: 36*; MCL1 BIM primary: 40; Mcl1 Bid PPI: -2; Mcl1 Noxa PPI: 9; GLD-1 RNA inh: 20; Bim-Mcl-1: -7

What do the screens show for `COc1cc(C2CC(=O)N3CN(c4ccccc4C)CSC3=C2C#N)cc(OC)c1OC` (stereo not drawn)?
Bcl-xL primary: -5; MCL1 BIM primary: -4; Mcl1 Bid PPI: -21; Mcl1 Noxa PPI: 17; GLD-1 RNA inh: -1; Bim-Mcl-1: -4

Results for CN1CCN(c2cc(N3CCN(C(=O)c4ccco4)CC3)c3c4c(onc24)-c2ccccc2C3=O)CC1 ?
Bcl-xL primary: 37*; MCL1 BIM primary: 43*; GLD-1 RNA inh: 6

How did C=CCn1c(C)c(/C=C/c2cc[n+](C)cc2)c2ccccc21 do in these assays?
Bcl-xL primary: -75; MCL1 BIM primary: -130; GLD-1 RNA inh: 74*

Results for CC1(C)Cc2c(sc3ncn(N)c(=N)c23)CO1 ?
Bcl-xL primary: 4; MCL1 BIM primary: 9; Mcl1 Bid PPI: -61; Mcl1 Noxa PPI: 11; GLD-1 RNA inh: 1; Bim-Mcl-1: -1

What do the screens show for `N#C/C(=C(/O)CSc1nnc(Cc2cccs2)n1C1CCCCC1)c1nc2ccccc2[nH]1`?
Bcl-xL primary: -2; MCL1 BIM primary: -2; Mcl1 Bid PPI: -65; Mcl1 Noxa PPI: 52*; GLD-1 RNA inh: -10; Bim-Mcl-1: 7

How did Nc1ccccc1N=Nc1ccccc1N do in these assays?
Bcl-xL primary: 46*; MCL1 BIM primary: 47*; GLD-1 RNA inh: 17

What do the screens show for `CCN(c1ccccc1)S(=O)(=O)c1ccc(Cl)c(NC(=O)COC(=O)c2cc(O)c3ccccc3c2O)c1`?
Bcl-xL primary: 30; MCL1 BIM primary: 22; Mcl1 Bid PPI: -49; Mcl1 Noxa PPI: 55*; GLD-1 RNA inh: 12

What do the screens show for `Cc1cccc(C(=O)N2CCc3cc(-c4nc(NC(=O)CN5CCCC5)sc4C)ccc32)c1`?
Bcl-xL primary: 1; MCL1 BIM primary: 5; GLD-1 RNA inh: 1

What do the screens show for `COc1ccc(NS(=O)(=O)c2cn(C)c(=O)n(C)c2=O)cc1`?
Bcl-xL primary: -5; MCL1 BIM primary: -10; Mcl1 Bid PPI: -14; Mcl1 Noxa PPI: -37; GLD-1 RNA inh: -6
